# Measured values reported in PubChem BioAssay (NCATS).
# Records with an inconclusive call do not appear. A call without a number means that no potency is given here. Activity calls are given as the source filed them. The call rests on the fitted dose curve; in most records, active means well fitted curve in the direction sought with a large enough effect; inconclusive means small, poorly fitted or top-dose-only effect, or another doubt; inactive means no such curve, though single readings can be large; an effect the other way counts as inactive or inconclusive.
# Legend:
# [1] = Quantitative High-Throughput drug screen in 47 multiple myeloma cell lines against the NCATS MIPE library collection: KMS12PE_JCRB cell viability assay (AID 1918972); further: nearly all actives have a fitted effect of over 30% in size
# Method in brief: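 Relative luminescence from CellTiter-Glo served as the viability signal, referenced to DMSO-treated (100%) and cell-free medium (0%) controls. Treatment lasted 48 hours at 37C with 500 cells per well.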
# [2] = Quantitative High-Throughput drug screen in 47 multiple myeloma cell lines against the NCATS MIPE library collection: KMS26_JCRB cell viability assay (AID 1918975); further: nearly all actives have a fitted effect of over 45% in size
# Method in brief: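 We plated 500 myeloma cells per well, pinned in MIPE 4.0 compounds, and incubated for 48 hours at 37C. ATP was then quantified with CellTiter-Glo, with DMSO and media-only wells defining 100% and 0%.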
# [3] = Quantitative High-Throughput drug screen in 47 multiple myeloma cell lines against the NCATS MIPE library collection: MM1S_ATCC cell viability assay (AID 1918980); further: nearly all actives have a fitted effect of over 45% in size
# Method in brief: (§1)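 Readout: median RLU from CellTiter-Glo after 5 min at room temperature. Preceding step was 48 h drug treatment of 500 cells/well at 37 °C, 5% CO2, with DMSO-only and media-only control wells.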
# [4] = Quantitative High-Throughput drug screen in 47 multiple myeloma cell lines against the NCATS MIPE library collection: NCIH929_DSMZ cell viability assay (AID 1918978); further: nearly all actives have a fitted effect of over 35% in size
# Method in brief: as §1
# [5] = Quantitative High-Throughput drug screen in 47 multiple myeloma cell lines against the NCATS MIPE library collection: OCIMY1_PLB cell viability assay (AID 1918979); further: nearly all actives have a fitted effect of over 35% in size
# Method in brief: as §1
# [6] = Quantitative High-Throughput drug screen in 47 multiple myeloma cell lines against the NCATS MIPE library collection: MMM1_PLB cell viability assay (AID 1918976); further: nearly all actives have a fitted effect of over 35% in size
# Method in brief: as §1
# [7] = Quantitative High-Throughput drug screen in 47 multiple myeloma cell lines against the NCATS MIPE library collection: MOLP8_DSMZ cell viability assay (AID 1918977); further: nearly all actives have a fitted effect of over 45% in size
# Method in brief: as §1
# [8] = Quantitative High-Throughput drug screen in 47 multiple myeloma cell lines against the NCATS MIPE library collection: KMS20_JCRB cell viability assay (AID 1918973); further: nearly all actives have a fitted effect of over 45% in size
# Method in brief: (§2)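 qHTS of the MIPE 4.0 collection: 500 myeloma cells/well, 48 h drug exposure at 37C in 5% CO2, then CellTiter-Glo for 5 min at room temperature before luminescence reading.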
# [9] = Quantitative High-Throughput drug screen in 47 multiple myeloma cell lines against the NCATS MIPE library collection: KMS21BM_JCRB cell viability assay (AID 1918974); settings: ATP luminescence, 48 h; viability: at 45.8 µM (top of the series)
# Method in brief: as §2
# Potency means the concentration at half of the fitted maximal effect.
smiles,measurement,setting,value
O=C(O)c1nc(=O)[nH]c(=O)[nH]1,Potency,[1],inactive
same,Potency,[2],inactive
same,Potency,[3],inactive
CN(CC=CC#CC(C)(C)C)Cc1cccc2ccccc12,Potency,[1],inactive
same,Potency,[4],inactive
same,Potency,[3],inactive
CN1c2ccccc2C(=O)N2CCc3c([nH]c4ccccc34)C21 (stereo unspecified),Potency,[1],inactive
same,Potency,[5],inactive
same,Potency,[3],10.5 µM (active)
Nc1ncnc2c1ncn2[C@@H]1O[C@H](CO)[C@@H](O)[C@@H]1O,Potency,[1],1.66 µM (active)
same,Potency,[2],16.6 µM (active)
same,Potency,[4],8.33 µM (active)
same,Potency,[5],inactive
same,Potency,[3],0.743 µM (active)
Cc1csc(-c2nnc(Nc3ccc(Oc4ncccc4-c4ccnc(N)n4)cc3)c3ccccc23)c1,Potency,[1],20.9 µM (active)
same,Potency,[5],5.26 µM (active)
same,Potency,[3],18.7 µM (active)
COc1nc(C)cnc1NS(=O)(=O)c1cccnc1-c1ccc(-c2nnco2)cc1,Potency,[1],inactive
same,Potency,[6],5.26 µM (active)
same,Potency,[4],inactive
same,Potency,[5],inactive
same,Potency,[3],inactive
O=C(O)C1=NC(C(=O)O)CC(C=CN2c3cc(O)c(OC4OC(CO)C(O)C(O)C4O)cc3CC2C(=O)O)=C1 (stereo unspecified),Potency,[1],inactive
same,Potency,[6],23.5 µM (active)
same,Potency,[4],inactive
same,Potency,[5],inactive
same,Potency,[3],inactive
C=C1c2cccc(O)c2C(O)=C2C(=O)[C@@]3(O)C(O)=C(C(N)=O)C(=O)[C@@H](N(C)C)[C@@H]3[C@@H](O)[C@H]12,Potency,[1],inactive
same,Potency,[2],4.69 µM (active)
same,Potency,[4],inactive
same,Potency,[5],inactive
CC[C@H](C)n1cc(C)c2c(C(=O)NCc3c(C)cc(C)[nH]c3=O)cc(-c3ccc(N4CCNCC4)nc3)cc21,Potency,[1],inactive
same,Potency,[5],26.4 µM (active)
same,Potency,[3],0.935 µM (active)
CCC(=O)OCC(=O)[C@@]1(OC(=O)CC)[C@@H](C)C[C@@H]2[C@H]3CCC4=CC(=O)C=C[C@]4(C)[C@@]3(F)[C@@H](O)C[C@@]21C,Potency,[1],10.5 µM (active)
same,Potency,[4],inactive
same,Potency,[5],inactive
CCC[C@@H](NC(=O)[C@@H]1[C@H]2CCC[C@@H]2CN1C(=O)[C@@H](NC(=O)[C@@H](NC(=O)c1cnccn1)C1CCCCC1)C(C)(C)C)C(=O)C(=O)NC1CC1,Potency,[1],14.8 µM (active)
same,Potency,[4],inactive
CC(C)c1onc(-c2c(Cl)cccc2Cl)c1COc1ccc(C=Cc2cccc(C(=O)O)c2)c(Cl)c1,Potency,[1],inactive
same,Potency,[6],20.9 µM (active)
same,Potency,[7],inactive
same,Potency,[4],inactive
same,Potency,[3],18.7 µM (active)
CC(=O)OCC(=O)[C@@]12OC(C)(C)O[C@H]1C[C@H]1[C@@H]3C[C@H](F)C4=CC(=O)C=C[C@]4(C)[C@@]3(F)[C@@H](O)C[C@@]12C,Potency,[1],inactive
same,Potency,[2],inactive
same,Potency,[4],inactive
same,Potency,[5],inactive
same,Potency,[3],0.0372 µM (active)
COc1ccc(-c2cc3nccn3c(Nc3ncccc3C(N)=O)n2)cc1OC,Potency,[8],0.418 µM (active)
same,Potency,[2],10.5 µM (active)
same,Potency,[6],10.5 µM (active)
same,Potency,[7],3.72 µM (active)
same,Potency,[4],0.935 µM (active)
same,Potency,[5],inactive
same,Potency,[3],14.8 µM (active)
Cc1cc(NC(=O)Nc2ccc(N(C)C)cc2)c2cc(F)cc(F)c2n1,Potency,[1],1.66 µM (active)
same,Potency,[6],20.9 µM (active)
same,Potency,[7],23.5 µM (active)
same,Potency,[4],inactive
same,Potency,[3],16.6 µM (active)
Cc1ccc2c(c1)C(=O)[C@]1(O)CCN(c3ccccc3)C1=N2,Potency,[6],inactive
same,Potency,[4],inactive
CNC(=O)[C@H](Cc1ccccc1)NC(=O)[C@H](CC(C)C)[C@H](CSc1cccs1)C(=O)NO,Potency,[2],inactive
same,Potency,[4],9.35 µM (active)
C[C@@H](NC(=O)c1ncnc(N)c1Cl)c1ncc(C(=O)Nc2cc(C(F)(F)F)c(Cl)cn2)s1,Potency,[5],2.96 µM (active)
same,Potency,[3],16.6 µM (active)
CN(C)CCOc1cc(-c2cn[nH]c2)ccc1NC(=O)C1COc2ccccc2O1 (stereo unspecified),Potency,[7],inactive
same,Potency,[4],18.7 µM (active)
same,Potency,[5],inactive
C[C@@H](N)c1ccc(C(=O)Nc2ccnc3[nH]ccc23)cc1,Potency,[8],18.7 µM (active)
same,Potency,[7],16.6 µM (active)
same,Potency,[3],18.7 µM (active)
C[C@]12CC[C@@H]3c4ccc(O)cc4CC[C@H]3[C@H]1[C@@H](O)[C@@H](O)[C@H]2O,Potency,[2],inactive
same,Potency,[4],inactive
same,Potency,[5],inactive
same,Potency,[3],26.4 µM (active)
CC(=O)O[C@]1(C(C)=O)CC[C@H]2[C@@H]3C=C(Cl)C4=CC(=O)[C@@H]5C[C@H]5[C@]4(C)[C@@H]3CC[C@@]21C,Potency,[4],9.35 µM (active)
same,Potency,[5],inactive
same,Potency,[3],7.43 µM (active)
CC(C)(C)c1[nH]cnc1C=c1[nH]c(=O)c(=Cc2ccccc2)[nH]c1=O,Potency,[2],0.0241 µM (active)
same,Potency,[6],15.2 µM (active)
same,Potency,[4],0.0215 µM (active)
CC1(C)OC2CC3C4CC(F)C5=CC(=O)C=CC5(C)C4C(O)CC3(C)[C@]2(C(=O)CO)O1 (stereo partly specified),Potency,[9],0.0083 µM (active)
same,Potency,[2],inactive
same,Potency,[6],inactive
same,Potency,[4],inactive
same,Potency,[5],inactive
same,Potency,[3],0.0166 µM (active)
CNc1nc(-c2ccc3c(N)n[nH]c3c2)cc(N2C[C@@H](C(=O)NC3CCCCC3)CC[C@@H]2C)n1,Potency,[4],1.18 µM (active)
same,Potency,[5],18.7 µM (active)
same,Potency,[3],16.6 µM (active)
CO[C@H]1C=CO[C@@]2(C)Oc3c(C)c(O)c4c(O)c(c(C=NN5CCN(C)CC5)c(O)c4c3C2=O)NC(=O)C(C)=CC=C[C@H](C)[C@H](O)[C@@H](C)[C@@H](O)[C@@H](C)[C@H](OC(C)=O)[C@H]1C,Potency,[4],inactive
same,Potency,[5],inactive
same,Potency,[3],inactive
CCC[C@H](Nc1nc(-c2ccc(NC(=O)NCC)c(OC)c2)ncc1C)c1cccnc1,Potency,[2],0.0209 µM (active)
same,Potency,[6],0.0209 µM (active)
same,Potency,[7],0.0662 µM (active)
same,Potency,[4],0.0074 µM (active)
C[C@]12CCC3=C4CCC(=O)C=C4CC[C@@H]3[C@H]1CC[C@@]2(O)CC#N,Potency,[2],inactive
same,Potency,[4],inactive
same,Potency,[3],inactive
Cc1nc2c([nH]1)CCN(C(=O)c1ccc(NC(=O)c3ccccc3-c3ccccc3)cc1)c1ccccc1-2,Potency,[2],inactive
same,Potency,[7],inactive
same,Potency,[3],inactive
CC(C)(F)C[C@H](N[C@@H](c1ccc(-c2ccc(S(C)(=O)=O)cc2)cc1)C(F)(F)F)C(=O)NC1(C#N)CC1,Potency,[4],inactive
same,Potency,[3],inactive
O=[N+]([O-])c1ccc(Nc2ccccc2-c2ccccc2)c2nonc12,Potency,[5],inactive
CC1=C(CC(=O)O)c2cc(F)ccc2C1=Cc1ccc(S(C)=O)cc1 (stereo unspecified),Potency,[8],9.35 µM (active)
same,Potency,[2],2.09 µM (active)
same,Potency,[4],1.05 µM (active)
same,Potency,[3],1.32 µM (active)
CNC(=O)c1c(-c2ccc(F)cc2)oc2cc(N(CCO)S(C)(=O)=O)c(C3CC3)cc12,Potency,[5],18.7 µM (active)
COc1ccc(-c2oc3c(CC=C(C)C)c(O)cc(O)c3c(=O)c2O)cc1,Potency,[2],16.6 µM (active)
same,Potency,[6],20.9 µM (active)
same,Potency,[4],10.5 µM (active)
same,Potency,[5],inactive
O=C(Nc1ccccc1)Nc1ccc(-c2ccc(C(=O)[C@H]3CCC[C@H]3C(=O)O)cc2)cc1,Potency,[4],inactive
same,Potency,[5],inactive
same,Potency,[3],26.4 µM (active)
Cc1ccc(C(=O)N(CCCN)[C@@H](c2nc3cc(Cl)ccc3c(=O)n2Cc2ccccc2)C(C)C)cc1,Potency,[2],23.5 µM (active)
same,Potency,[6],26.4 µM (active)
same,Potency,[4],8.33 µM (active)
C=CC(=O)Nc1cccc(Sc2nc(Nc3ccc(N4CCN(C)CC4)cc3)ncc2Cl)c1,Potency,[3],18.7 µM (active)
Cc1ccc2c(c1)c1c(n2CCc2ccc(C)nc2)CCN(C)C1,Potency,[2],inactive
same,Potency,[7],inactive
same,Potency,[4],inactive
same,Potency,[5],inactive
same,Potency,[3],inactive
CN1CCC[C@H]1CCO[C@](C)(c1ccccc1)c1ccc(Cl)cc1,Potency,[2],inactive
same,Potency,[7],inactive
same,Potency,[4],11.8 µM (active)
same,Potency,[5],inactive
same,Potency,[3],23.5 µM (active)
CC1CNc2c(cccc2S(=O)(=O)N[C@@H](CCCN=C(N)N)C(=O)N2CC[C@@H](C)C[C@@H]2C(=O)O)C1 (stereo partly specified),Potency,[2],inactive
same,Potency,[5],inactive
same,Potency,[3],7.43 µM (active)
COc1cc(Nc2nc3ccccc3nc2NS(=O)(=O)c2ccc(NC(=O)c3ccc(C)c(OC)c3)cc2)cc(OC)c1,Potency,[8],23.5 µM (active)
same,Potency,[2],11.8 µM (active)
same,Potency,[4],14.8 µM (active)
same,Potency,[3],20.9 µM (active)
Cc1ccc(C(=O)N(CCCN)[C@@H](c2oc3cc(Cl)ccc3c(=O)c2Cc2ccccc2)C(C)C)cc1,Potency,[2],26.4 µM (active)
same,Potency,[6],23.5 µM (active)
same,Potency,[4],8.33 µM (active)
Cn1c(=O)c(-c2c(Cl)cccc2Cl)cc2cnc(Nc3cccc(C(=O)O)c3)nc21,Potency,[2],3.32 µM (active)
same,Potency,[7],2.09 µM (active)
same,Potency,[4],inactive
c1ccc(CNc2nc(N3CCOc4ccccc43)nc3c2CCCC3)cc1,Potency,[7],inactive
same,Potency,[4],inactive
N#Cc1ccc(Oc2ccc3c(c2)COB3O)cc1,Potency,[5],inactive
Cc1nc(C(=O)NCC(=O)O)c(O)c2ccc(Oc3ccccc3)cc12,Potency,[2],inactive
same,Potency,[6],0.0053 µM (active)
same,Potency,[4],inactive
same,Potency,[5],inactive
CCNC(=O)c1noc(-c2cc(C(C)C)c(O)cc2O)c1-c1ccc(CN2CCOCC2)cc1,Potency,[8],0.0209 µM (active)
same,Potency,[4],0.0418 µM (active)
same,Potency,[3],0.0332 µM (active)
Cc1ccc(S(=O)(=O)OCC(=O)Nc2ccc(C(=O)O)c(O)c2)cc1,Potency,[7],inactive
same,Potency,[4],7.43 µM (active)
CN[C@@H](C)[C@H]1[C@H](O)C[C@@]2(C)[C@@H]3CC[C@H]4C(C)(C)[C@@H](NC)CC[C@@]45C[C@@]35CC[C@]12C,viability,[9],62.4% (active)
same,Potency,[2],inactive
same,Potency,[7],inactive
same,Potency,[4],inactive
CN[C@@H]1[C@@H](O)[C@@H](O[C@@H]2[C@@H](O)[C@H](O[C@H]3O[C@H](CN)[C@@H](O)[C@H](O)[C@@H]3O)[C@@H](N)C[C@@H]2NC(=O)[C@@H](O)CN)OC[C@]1(C)O,Potency,[6],5.26 µM (active)
same,Potency,[4],inactive
same,Potency,[5],inactive
N#Cc1c(N(CC(=O)O)CC(=O)O)sc(C(=O)O)c1CC(=O)O,Potency,[8],16.6 µM (active)
same,Potency,[4],26.4 µM (active)
same,Potency,[5],inactive
Cn1cnc(-c2cc3nccc(Oc4ccc(NC(=S)NC(=O)Cc5ccccc5)cc4F)c3s2)c1,Potency,[7],inactive
same,Potency,[5],inactive
